Test: qHTS profiling of the MIPE4 collection as inhibitors of Plasmodium falciparum (DD2) proliferation (Rep 2) (AID 743346)
Conditions: P. falciparum Dd2 in erythrocytes, SYBR Green DNA, 72 h; at 28.5 µM unless noted
Excerpt: Plasmodium falciparum is a virulent malarial parasite that kills 1-2 million people worldwide each year. Transmitted by mosquitoes, the sporozoite form of the parasite enters the blood stream to infect hepatocytes, where they become merozoites that infect red blood cells (erythrocytes). Within erythrocytes, merozoites begin a […] cycle of growth and division, after which the parasite is released to infect new red blood cells. Gametocytes, which form within erythrocytes as well, circulate in the bloodstream and are ingested by the mosquito, thereby completing the life cycle. To profile malarial isolates for differential chemical responses and to identify inhibitors of malarial growth, an assay that measures P. falciparum growth and replication within erythrocytes was employed. This assay uses a DNA binding fluorescent dye (SYBR Green) to detect parasite DNA following cell lysis. Because mature erythrocytes lack DNA, only Plasmodium-derived DNA is detected.
The SYBR Green viability assay was adapted from a method described previously (Plouffe et al., 2008). For screening 3 ul culture medium was dispensed into 1536 well black clear bottom plates (Aurora Biotechnologies) using a Multidrop Combi (Thermo Fisher Scientific Inc.), 23 nL compounds in DMSO were added by a pin tool (Kalypsys), and 5 ul of erythrocytes infected with P. falciparum (0.3% parasitemia, 2.5% hematocrit final concentration) were added. The plates were incubated at 37 C in a humidified incubator in 5% CO2 for 72 h, and 2 ul lysis buffer (20 mM Tris HCl, 10 mM EDTA, 0.16% saponin, 1.6% triton X, 10X SYBR Green I supplied as 10,000X […] by Invitrogen) was added to each well. The plates were mixed for 25 sec with gentle shaking and incubated overnight at room temperature in the dark. The following morning, fluorescence intensity at 485(14) nm excitation and 535(25) nm emission wavelengths was measured on an EnVision (Perkin Elmer) plate reader. Plate reads were normalized relative to the control inhibitor (0.29 uM artemisinin) and vehicle (DMSO) wells present on each plate and then corrected by an algorithm using vehicle-only control plates at the beginning and end of the compound plate stack.

Compound | parasite growth, % of control (lower = inhibition)
CC(C[N+](C)(C)C)OC(N)=O (stereo not given) | 96.7%
O=C(c1cc(Cc2n[nH]c(=O)c3ccccc23)ccc1F)N1CCN(C(=O)C2CC2)CC1 | 44.7%
COc1ccc(-c2ccc3c(N4CCOC[C@H]4C)nc(N4CCOC[C@H]4C)nc3n2)cc1CO | 13.1%
S=C(NCc1ccc2c(c1)OCO2)N1CCN(c2ncnc3c2oc2ccccc23)CC1 | 63.5% [at 57.5 µM]
CCN(c1ccccc1)c1cc(NC)[n+](C)c(C)n1 | 58.7%
N[C@@H]1CONC1=O | 80.9%
c1ccc([C@H]2CN3CCSC3=N2)cc1 | 63.1%
Cc1cnc(NC(=O)C2=C(O)c3ccccc3S(=O)(=O)N2C)s1 | 61.9%
C[C@]1(c2nc3c(C(N)=O)cccc3[nH]2)CCCN1 | 85.5%
Cc1cc(-c2ccc(CC(=O)Nc3ccc(-c4cccnc4)cc3)cc2)ccn1 | 110%
CC[C@@H](C)[C@H](NC(=O)[C@H](CC1CCCCC1)NC(=O)c1ccno1)C(=O)N1CCC2(CCc3ccccc32)CC1 | 14%
Nc1cccc(S(=O)(=O)N2CCCN(S(=O)(=O)c3ccc4c(c3)OCCO4)CC2)c1 | 120%
Cc1cc(SCc2sc(-c3ccc(C(F)(F)F)cc3)nc2C)ccc1OCC(=O)O | 50.7%
COc1cc(Nc2ncc3c(n2)-c2ccc(Cl)cc2C(c2c(F)cccc2OC)=NC3)ccc1C(=O)O | 39.4%
Cc1cc(C=c2sc3nc4ccccc4n3c2=O)c(C)n1-c1ccccc1 | 73%
Cc1c(C)c2c(c(C)c1O)CCC(C)(COc1ccc(CC3SC(=O)NC3=O)cc1)O2 (stereo not given) | 43.6%
Fc1ccc(Cl)cc1-c1nc(Nc2ccncc2)c2nccnc2n1 | 30.8%
c1ccc(-c2nn3c(c2-c2ccnc4cc(OCCN5CCOCC5)ccc24)CCC3)nc1 | 58.7%
Cc1cn[nH]c1 | 6.63%
C#Cc1cccc(Nc2ncnc3cc(OCCOC)c(OCCOC)cc23)c1 | 43.1%

Compound | parasite growth, % of control (lower = inhibition)
Nc1nccc(-c2ccc3noc(-c4ccc(Cl)cc4)c3c2)n1 | 79.2%
CN(C)c1ccc(C2Nc3ccc4ccccc4c3C3=C2C(=O)CC(C)(C)C3)cc1Br (stereo not given) | 33.7%
OC(CN1CCC(Cc2ccc(F)cc2)CC1)c1ccc(Cl)cc1 (stereo not given) | 19.9%
O=C(C1CC1)N1CC[C@@H](Cn2c(-c3ccc(-c4ccc5occc5c4)cc3)nc3cnccc32)C1 | 46.6%
CNC(=O)c1ccc(N2C(=S)N(c3ccc(C#N)c(C(F)(F)F)c3)C(=O)C2(C)C)cc1F | 53.7%
Cc1c(CN2CCN(C(=O)C(C)C)CC2)sc2c(N3CCOCC3)nc(-c3cnc(N)nc3)nc12 | 14.5%
COc1ccccc1-c1cccc(-c2c(O)c3cc(C#N)c(Cl)cc3[nH]c2=O)c1 | 32.5% [at 57.5 µM]
CCCc1nc2c(C)cc(-c3nc4ccccc4n3C)cc2n1Cc1ccc(-c2ccccc2C(=O)O)cc1 | 21.8%
N#CC[C@H](C1CCCC1)n1cc(-c2ncnc3[nH]ccc23)cn1 | 55.7%
CCN(CC)CCCC(C)Nc1nc(C)cc(Nc2ccc3nc(C)cc(N)c3c2)n1 (stereo not given) | 14.4%
CCn1cc(C(=O)O)c(=O)c2cc(F)c(N3CCNC(C)C3)c(F)c21 (stereo not given) | 83.6%
O=c1ncn2nc(Sc3ccc(F)cc3F)ccc2c1-c1c(Cl)cccc1Cl | 18.7%
COCCNCCCn1c(C(=O)CF)c(-c2ccc(C)cc2)c2c(N)ncnc21 | 36.5%
CCc1cc(Nc2nccc(-c3c(-c4ccc(OC)c(C(=O)Nc5c(F)cccc5F)c4)nc4ccccn34)n2)c(OC)cc1N1CCC(N2CCN(S(C)(=O)=O)CC2)CC1 | 14.9%
Cc1ccccc1C(OCCN(C)C)c1ccccc1 (stereo not given) | 40.2%
CCOc1ccc(Cc2cc([C@@H]3O[C@H](CO)[C@@H](O)[C@H](O)[C@@H]3O)ccc2Cl)cc1 | 103%
C[C@]12CC[C@H](O)CC1=CC[C@@H]1[C@H]2CC[C@]2(C)C(c3cccnc3)=CC[C@H]12 | 24.8% [at 9.64 µM]
CCc1ccc(CCOc2ccc(CC3SC(=O)NC3=O)cc2)nc1 (stereo not given) | 79.4%
O=c1n(CCCN2CCN(c3cccc(Cl)c3)CC2)nc2ccccn12 | 72.8%
COc1cc2c(cc1OC)CN(CCc1ccc(NC(=O)c3cccc4c(=O)c5cccc(OC)c5[nH]c34)cc1)CC2 | 10%
